Screening data (PubChem)
Rows were chosen to be rich in hits. Some 4.1% of all compounds tested hit in one or more screens of this group.
Casp6 inh – blocks human caspase-6 cleavage activity; P55212; purified caspase-6, Z-VEID-R110 cleavage fluorescence; inhibition, % at 12.5 µM; actives 0.53% (n = 350,000);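 active = mean inhibition across replicates at least about 35%, with every replicate also reaching that limit, limit read from the data; inconclusive = only one of the two criteria met; inactive = neither criterion met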;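 note: 0% = median of neutral control wells and 100% = no fluorescence left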
F508del corr – correctors of CFTR F508del function in bronchial epithelial cells; activity (quench increase), % at 7.58 µM; actives 0.36% (n = 350,000); CFBE cells, YFP halide quenching; stimulated with forskolin plus potentiator P3; % fluorescence drop versus neutral controls;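 active = mean added fluorescence quench of at least 8% versus neutral control, with both replicates also reaching 8%; inconclusive = only one of the mean or replicate conditions met; inactive = mean below 8% and not both replicates reaching 8%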;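 note: cells transiently co-express mutant CFTR-F508del with the halide-sensitive YFP; corrector assay measuring rescue of mutant channel to the surface after 24 h compound exposure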
ALR inh – human ALR oxidase inhibition via reduced H2O2; P55789; purified ALR, DTT oxidation, H2O2 HRP-luminol luminescence; inhibition, % (no concentration beside the values); actives 3.8% (n = 290,000); AID 485317;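 active = mean replicate inhibition above about 79%, with every replicate also reaching it, limit read from the data; inconclusive = only one of the two criteria met; inactive = mean below limit and not every replicate reaching it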
HIV Env fusion – blocks HIV Env-driven cell-cell fusion; HeLa-JRFL Env/CEM21 cell fusion, luciferase; inhibition, % at 12.3 µM; actives 1.1% (n = 360,000);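 active = mean replicate inhibition score of at least 50 and every replicate individually at or above 50; inconclusive = only one of the two criteria met; inactive = mean below 50 and not all replicates reaching 50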;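 note: 0% = plate neutral controls and 100% = maraviroc near 300 nM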
PglD inh – blocks C. jejuni PglD acetyltransferase activity; actives 0.098% (n = 360,000); inhibition, % at 12.5 µM; purified PglD enzyme, DTNB colorimetric CoA detection; in the data active = inhibition above about 16%, passing the limit was not always enough; inconclusive = no clear call, values can overlap the other calls
NSD2 HMT inh – blocks human histone methyltransferase NSD2 | O96028 | NSD2 peptide methylation, AlphaScreen, 120 min | inhibition, % at 12.5 µM | actives 0.54% (n = 310,000) | AID 743445; in the data active = inhibition above about 50%
Active calls of the source: *; i = inactive; ? = inconclusive; nt = no result shown; [ ] = dose if it differs, or a comment.

SMILES	Casp6 inh	F508del corr	ALR inh	HIV Env fusion	PglD inh	NSD2 HMT inh
COc1ccc(S(=O)(=O)N(C)C[C@H]2Oc3c(NC(=O)c4ccncc4)cccc3C(=O)N([C@@H](C)CO)C[C@H]2C)cc1	0.2	-1.7	nt	nt	0.4	nt
O=C1Cc2ccccc2C(=O)N1Nc1ccccc1	49.3*	1.4	nt	13.8	nt	nt
CC1(C)CC(=O)C=C(NNC(=O)c2ccccc2)C1	nt	nt	21.9	-13.4	3.6	-1.3
Cc1cccc(-n2c(O)c(C=Nc3ccc(O)cc3)c3ccccc3c2=O)n1	nt	nt	99.3*	-11.1	nt	4.0
COc1ccc(N2CCN(C(CNC(=O)C(=O)NCCCn3ccnc3)c3ccco3)CC2)cc1 (stereo not given)	-7.1	-0.6	83.4*	-21.3	nt	nt
Cc1ccc(N/N=C/c2c(O)cc(C)oc2=O)cc1	nt	nt	98.8*	nt	4.6	-0.9
Cc1cc(N(C)Cc2ccccc2)nc2cc(O)ccc12	nt	-1.3	97.9*	6.5	-2.3	0.3
Cc1ccc(NC(=O)CSc2ccc3c(c2)OCCO3)nc1	-67.0	-1.2	97.8*	-113.2	3.4	-3.7
COCC(=O)N1CC2(CCN(Cc3ccc(Cl)cc3)CC2)c2c([nH]c3cc(OC)ccc23)[C@@H]1CO	-2.6	1.6	nt	nt	nt	nt
CCOc1cc(/C=N/Nc2nn3cnnc3c3ccccc23)ccc1O	-1.0	-2.8	81.7*	4.5	2.4	4.2
O=C(COc1ccc(-c2nnco2)cc1)Nc1ccc(C(F)(F)F)cc1	-3.6	-5.6	-3.6	55.2*	nt	-1.0
COC(=O)c1ccc(CN2CCc3ccccc32)cc1	-5.6	-0.2	97.9*	-3.0	-2.6	4.4
Cc1cc(/C=N/n2c(COc3ccccc3C)nc3ccccc3c2=O)c(O)c([N+](=O)[O-])c1	-1.5	8.2*	5.2	7.7	nt	10.6
O=C(C[C@H]1CC[C@@H]2[C@H](COC[C@@H](O)CN2Cc2ccc(F)cc2)O1)N1CCc2ccccc2C1	1.1	1.3	nt	nt	7.2	nt
CCN(C[C@H]1N[C@@](Cc2ccccc2)(C(=O)OC)[C@H]2C(=O)N(Cc3ccccc3)C(=O)[C@@H]12)C(=O)Nc1ccc(C)cc1	0.3	2.6	nt	-45.5	-4.9	nt
CCCNC(=O)N[C@H]1C=C[C@H](CC(=O)NC2CCCCC2)O[C@H]1CO	0.8	0.8	nt	15.5[16.7 µM]	-0.6	nt
S=c1[nH]nc(C2CCCCC2)n1/N=C/c1ccccc1Br	1.9	-0.7	nt	13.2	-10.5	12.8
CO[C@H]1O[C@H](CO)[C@@H](OC(=O)Nc2cccc(F)c2)[C@H](OC(=O)Nc2ccccc2)[C@@H]1OC(=O)Nc1ccccc1	1.2	-1.5	nt	16.6[16.7 µM]	nt	nt
CC(C)C#Cc1cnc2c(c1)C(=O)N([C@H](C)CO)C[C@@H](C)[C@H](CN(C)Cc1cncnc1)O2	-0.4	1.4	nt	nt	5.2	nt
COc1ccc(C2=Nn3c(nnc3-c3cccnc3)SC2)cc1	-0.9	nt	nt	-28.0	-0.6	-1.3
Cc1nc(SCC(=O)Nc2ccccc2Cl)oc1C	3.3	-1.5	99.1*	1.7	4.3	4.9
CO[C@H]1CC[C@H]2CCN(C)C(=O)[C@H](C)[C@H](OC)CN(C)C(=O)c3cccc(C#N)c3OC[C@H]1O2	-2.7	0.0	nt	14.4[16.7 µM]	0.8	nt
COC(=O)C[C@H]1CC[C@H]2[C@@H](COc3ccc(NS(=O)(=O)c4ccccc4F)cc3C(=O)N2C)O1	2.1	-0.9	nt	7.1[16.7 µM]	nt	nt
COc1ccc(/C=N/NC(=O)c2[nH]c3ccc(Br)cc3c2-c2ccccc2)c(C(=O)O)c1OC	-0.3	1.6	nt	6.7	0.4	0.1
O=C(NC(CO)(CO)CO)c1coc(=O)c(Br)c1	nt	nt	-0.8	-70.2	-0.9	-1.4
SMILES	Casp6 inh	F508del corr	ALR inh	HIV Env fusion	PglD inh	NSD2 HMT inh
CC1CN(C(=O)N2c3ccccc3Sc3ccccc32)CC(C)O1 (stereo not given)	nt	nt	98.9*	32.8	-2.1	-1.5
COC(=O)c1ccccc1NC(=O)c1cc(-c2ccco2)on1	65.9*	0.2	10.6	1.8	-0.3	2.3
COc1ccc(NC(=O)N2CCN(c3nc(-c4cccc(OC)c4)cs3)CC2)cc1	nt	nt	nt	63.3*	-3.4	nt
CCOC(=O)c1c(-c2ccccc2)oc2ccc(O)c(CN(C)C)c12	nt	nt	4.7	8.9	4.5	nt
Cc1ccc(C(=O)CCNc2ccccc2)o1	nt	nt	97.5*	nt	-3.8	-0.5
CNC(=O)C[C@@H]1CC[C@H]2[C@@H](COc3ccc(NC(=O)NC(C)C)cc3C(=O)N2C)O1	nt	2.5	nt	-11.8[16.7 µM]	-0.8	nt
O=c1cc(CN2CCN(c3ccc(O)cc3)CC2)nc2scc(-c3ccccc3)n12	nt	0.7	93.5*	1.8	10.5	1.8
O=C(CSc1ncc(-c2ccccc2)[nH]1)Nc1cccc(O)c1	3.0	-0.5	99.0*	nt	5.2	6.9
Oc1ccccc1Nc1nc(NCC2CCCO2)c2ccccc2n1 (stereo not given)	nt	nt	98.8*	-71.3	nt	3.6
O=C(CCS(=O)(=O)c1ccc(Br)cc1)N1CCCCCC1	61.0*	2.2	-11.7	-6.8	-3.7	9.8
CC(=O)n1cc([C@@H]2C=C(C(=O)N3CCN(Cc4ccccc4)CC3)O[C@H](OCCCCO)C2)c2ccccc21	-1.0	0.6	nt	10.7[16.7 µM]	-0.8	nt
O=C(COc1ccc(-c2nnc(N3CCCCC3)c3ccccc23)cc1)N1CCCCC1	nt	nt	3.8	nt	-2.3	-7.9
C[C@H](CO)N1C[C@H](C)[C@@H](CN(C)S(=O)(=O)c2ccc(F)cc2)Oc2ccc(NC(=O)Nc3ccccc3)cc2CC1=O	2.2	-0.9	nt	-12.6[16.7 µM]	2.0	nt
CN(C)c1ccc(C=C2SC(=S)NC2=O)cc1	-1.0	-1.5	nt	-20.5	1.0	nt
COc1cccc2sc(NN)nc12	-2.7	0.7	98.4*	1.0	nt	5.1
O=C(Nc1cc(F)ccc1F)N1CC(=O)N2[C@H](CO)[C@H](c3ccc(-c4cccnc4)cc3)[C@H]2C1	-0.2	-1.5	nt	nt	nt	nt
COc1ccc2c3c(n(C)c2c1)[C@H](CO)N(C(=O)C1CC1)CC31CCN(C)CC1	3.0	-3.0	nt	-26.5[16.7 µM]	nt	nt
CN(C)c1ccc(/C=N/NC(=O)COc2ccccc2)cc1	1.3	-3.3	nt	-1.3	-0.2	2.1
CCOC(=O)C1=C(c2ccccc2)NC(=O)NC1c1ccc(N(C)C)cc1 (stereo not given)	-1.6	0.9	99.0*	nt	-5.4	12.7
C/C=C/c1ccc2c(c1)O[C@@H](CN(C)C(=O)Nc1ccc(C(F)(F)F)cc1)[C@H](C)CN([C@H](C)CO)S2(=O)=O	-0.1	6.5	nt	23.8[16.7 µM]	1.0	nt
COc1ccc(NC(=O)Nc2ccc3c(c2)C(=O)N([C@@H](C)CO)C[C@H](C)[C@H](CN(C)S(=O)(=O)c2ccc(Cl)cc2)OCCCC[C@@H](C)O3)cc1	-0.1	-2.3	nt	-14.1[16.7 µM]	-1.9	nt
